Shown is part of a subset that was picked to be rich in hits.
NS1 inh: influenza NS1 inhibition; Potency, µM (highest dose often 46.1 µM), inactives show top-dose activity, positive = more growth; 270,000 compounds, 0.4% hits; calls by dose curve; note: potency is the fitted concentration of half-maximal effect; actives are rising curves; nearly all actives have a fitted effect of over 50% in size
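S. cerevisiae expressing influenza A NS1, grown in glucose, washed, then diluted 1:100 into pH 6.0 -URA galactose medium with 23 nl compound. Growth recovery read as OD600; NS1-free strain serves as control.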
SARS PLP yeast: blocks SARS-CoV papain-like protease in a yeast assay; S. cerevisiae expressing SARS-CoV PLpro, growth rescue; Potency, µM (series often up to 32.9 µM), for inactives: at the top dose activity, positive = growth rescue, usual class: activators; 330,000 compounds, 0.19% hits; calls by dose curve; note: potency is the fitted concentration of half-maximal effect; 0% is about no effect; nearly all actives have a fitted effect of over 55% in size
Cycloheximide cs: affects cycloheximide protein synthesis inhibition readout, counter-screen. AID 2314. cell reporter, cycloheximide protein synthesis inhibition counterscreen. max response, %. 300,000 compounds, 12% hits; in the data active = max response mostly above about 13%, no sharp cut-off; inactive = mostly below about 14%; note: read at 38.3 µM for the half of the compounds with a filed dose; 0% is about no effect
LmPK inhibitor: blocks Leishmania mexicana pyruvate kinase activity | Q27686 | purified LmPK, Kinase-Glo ATP luminescence, 1 h | Potency, µM (top dose mostly 57.5 µM), without a hit: top-dose activity change, negative = inhibition, actives largely listed as inhibitors | 290,000 compounds, 0.37% hits | AID 1721; note: potency is the fitted concentration of half-maximal effect; % is set by controls: 0 for no effect and ±100 for the full control effect
Target sequence (Q27686 whole entry, looked up): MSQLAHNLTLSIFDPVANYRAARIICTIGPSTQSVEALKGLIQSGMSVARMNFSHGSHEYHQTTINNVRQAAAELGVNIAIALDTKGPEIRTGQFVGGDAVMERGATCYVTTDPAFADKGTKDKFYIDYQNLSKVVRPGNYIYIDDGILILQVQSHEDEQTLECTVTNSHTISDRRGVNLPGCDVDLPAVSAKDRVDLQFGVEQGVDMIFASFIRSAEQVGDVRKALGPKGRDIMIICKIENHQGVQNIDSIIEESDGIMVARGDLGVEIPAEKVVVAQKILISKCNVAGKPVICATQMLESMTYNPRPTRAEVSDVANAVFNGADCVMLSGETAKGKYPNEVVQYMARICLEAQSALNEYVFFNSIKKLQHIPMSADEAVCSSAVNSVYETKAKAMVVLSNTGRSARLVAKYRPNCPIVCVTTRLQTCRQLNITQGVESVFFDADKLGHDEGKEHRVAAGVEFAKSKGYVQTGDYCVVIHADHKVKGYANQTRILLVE
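Pyruvate kinase activity monitored as ATP production (luciferase luminescence). Conditions: 0.1 nM enzyme, 0.5 mM PEP, 0.1 mM ADP, 1 h, RT; normalized against uninhibited and no-enzyme wells.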
Shiga inhibitor: blocks Shiga toxin action in Vero cells; Vero cells, Shiga toxin protein synthesis inhibition reporter; inhibition, % at 38.7 µM; 290,000 compounds, 9.2% hits; AID 2315; in the data active = inhibition mostly above about 28%, no sharp cut-off; inactive = mostly below about 43%; note: 0% is about no effect
Tb PYK inh: blocks Trypanosoma brucei pyruvate kinase; Q57TT1; TbPYK enzyme, Kinase-Glo Plus ATP luminescence, 45 min; Potency, µM (series often up to 76.8 µM), for inactives: at the top dose activity, negative = inhibition, hits mostly inhibitors; 410,000 compounds, 0.12% hits; AID 624173; note: potency is the fitted concentration of half-maximal effect; % is set by controls: 0 for no effect and ±100 for the full control effect; nearly all actives have a fitted effect of over 50% in size
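TbPYK + substrate in 50 mM TEA pH 7.2, 100 mM KCl, 10 mM MgCl2, 0.05% BSA, 0.01% Tween-20; cpd pinned; ADP 130 uM final; 45 min RT; Kinase-Glo Plus 10 min; luminescence endpoint.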
* = called active by the depositor; ? = inconclusive; . = no result shown. Unless noted, calls come from the whole dose curve; as a rule, active = well fitted curve in the direction sought with a large enough effect; inconclusive = small, poorly fitted or top-dose-only effect, or another doubt; inactive = no such curve, though single readings can be large; an effect the other way counts as inactive or inconclusive.

SMILES | NS1 inh | SARS PLP yeast | Cycloheximide cs | LmPK inhibitor | Shiga inhibitor | Tb PYK inh
O=C(Nc1ccc2oc(-c3ccccc3)nc2c1)c1cccs1 | -14% | -31% | 55* | 2% | 67* | -8%
CCOC(=O)N/N=C/c1ccc(Oc2ccccc2)cc1 | . | 11% | 41* | 1% | 104* | 0%
CCOc1ccc(/C(O)=C2/C(=O)C(=O)N(CCN(CC)CC)C2c2ccco2)cc1 (configuration not stated) | -9% | 12% | -1 | -5% | 10 | -8%
COc1ccc(OC)c(S(=O)(=O)Nc2ccc(-c3ccc4nncn4n3)cc2)c1 | . | -3% | . | . | . | -20%
O=c1cc(CSc2nnc(COc3ccc(Cl)cc3)o2)c2ccccc2[nH]1 | 0% | 1% | -2 | -11% | -11 | 4%
COc1cc(OC)cc(C(=O)Nc2cc(-c3nc4ccccc4s3)ccc2OC)c1 | . | . | . | . | . | 1%
Cc1ccc2oc(-c3cccc(NC(=O)/C=C/c4cccc([N+](=O)[O-])c4)c3C)nc2c1 | 2% | 0% | 57* | -10% | 97* | 1%
COc1ccc(OC)c(-c2nnc3n2N=C(c2ccccc2OC)CS3)c1 | . | . | 16 | . | -14 | .
COc1ccccc1NC(=O)c1ccc(-c2ccccc2[N+](=O)[O-])o1 | . | 7% | 60* | -3% | 115* | -6%
COc1ccc(CSCC(=O)Nc2ccccc2SC)cc1 | 2% | 5% | 0 | 5% | -10 | -16%
CC1(C)CC(NC(=O)C2CCC(=O)N(Cc3ccccc3F)C2)CC(C)(C)C1 (configuration not stated) | -3% | -4% | 26* | 1% | 58* | -10%
Nc1c(-c2ccccc2)cnn1-c1ccc(C(=O)O)cc1 | -7% | 3% | 48* | -3% | 88* | 0%
CCN1C(=O)[C@@H]2[C@@H](c3ccc(-c4ccc(OC)cc4)c(OC)c3)N3CCCC[C@@]3(C(=O)OC)[C@@H]2C1=O | . | -5% | . | . | . | -6%
O=c1c2cc(C(F)(F)F)ccc2sn1-c1ccccc1 | . | . | . | . | . | 7.1µM*
COc1ccc(OC)c(-n2c(-c3cc(-c4ccccc4)n[nH]3)n[nH]c2=S)c1 | -17% | -5% | -2 | 10µM* | -6 | ?
C/C(=N\Nc1nc(C(C)(C)C)cs1)c1ccccc1 | -5% | -8% | 57* | -3% | 135* | 7%
Cc1nc(NC(=O)/C=C/c2ccccc2)n[nH]1 | -32% | -50% | 15* | -9% | 22 | 0%
CC(=O)N1CCN(c2ccc(NC(=O)c3cccc(F)c3)cc2)CC1 | . | . | . | . | . | -1%
Cc1ccc2sc3ccc(NC(=O)c4ccccc4Cl)cc3c(=O)c2c1 | -8% | -1% | 35* | 1% | 43* | -24%
COc1ccc(C(C(=O)NC2CCCCC2)N(Cc2cccs2)C(=O)Cc2c[nH]c3ccccc23)cc1 (configuration not stated) | 20% | -1% | -1 | 3% | -4 | 9%
N#C/C(=C\Nc1ccccc1O)c1nc2ccccc2o1 | -39% | -87% | 26* | 1% | 71* | 6%
Nc1nc(SCc2ccccc2)cc(SCc2ccccc2)n1 | . | . | . | . | . | 1%
COc1cc(-c2noc(-c3ccc(N4CCOCC4)c([N+](=O)[O-])c3)n2)cc(OC)c1OC | . | . | . | . | . | -1%
O=C(Cn1nnc2ccccc21)c1ccccc1 | 5% | 4% | 20* | -3% | -4 | -6%
O=C(c1cc(C2CCCCN2S(=O)(=O)c2cccs2)on1)N1CCOCC1 (configuration not stated) | . | . | . | . | . | 3%
SMILES | NS1 inh | SARS PLP yeast | Cycloheximide cs | LmPK inhibitor | Shiga inhibitor | Tb PYK inh
Oc1[nH]c2ccccc2c1N=Nc1ccc(C(F)(F)F)cn1 | -1% | -4% | 18* | 7% | 17 | 1%
CCS(=O)(=O)N1CCN(c2nc(-c3ccccc3)cs2)CC1 | 4% | -5% | 18* | 0% | 30 | -6%
CCOC(=O)C1(Cc2cccc(Cl)c2)CCCN(C(=O)c2ccc(C)nc2)C1 (configuration not stated) | -1% | -2% | -2 | -12% | -4 | 0%
COc1ccc(NC(=O)CCCC(=O)c2ccccc2)c(OC)c1 | -4% | -1% | 16* | 9% | 21 | -1%
Cc1cc(C)c2c(N)c(C(=O)Nc3ncc(C)s3)sc2n1 | 12% | -32% | -7 | -25% | -15 | -10%
COc1ccccc1NC(=O)c1cn(-c2ccccc2)nc1-c1ccccc1 | . | . | . | . | . | 2%
